Laboratory results from PubChem BioAssay AID1159580 (chemical genetic matrix, 2015).
Screen size: about 5,500 compounds; about 2,000 (36%) were called active. Inconclusive results (about 18%) are left out. Cut-off read from the data, not from the text of the source: active = normalized growth mostly below about 0.91 (no sharp cut-off); inconclusive = no clear call, values can overlap the other calls; inactive = mostly above about 0.92. Some of the results follow.

Assay: chemical genetic growth profiling, strain panel (AID 1159580);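 note: tested at 20 µM; growth read once vehicle control cultures reached saturation at 30 °C; 1 = growth at the plate median or of vehicle wells; lower values mean less growth of the strain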
Details: growth OD

Measured: normalized growth

COC(=O)C[C@H]1C(C)(C)[C@@H](O)[C@@H]2CC3=C4CC(O)O[C@@H](c5ccoc5)[C@]4(C)CCC3[C@@]1(C)C2=O (some centres not stated)
inactive: S. cerevisiae deletion strains, locus YJL187C, strain SWE1, stronger effect = lower value 1.03 | S. cerevisiae deletion strains, locus YJR066W, strain TOR1, stronger effect = lower value 0.962 | S. cerevisiae deletion strains, locus YJR075W, strain HOC1, stronger effect = lower value 0.99 | S. cerevisiae deletion strains, locus YKL009W, strain mrt4, stronger effect = lower value 0.985 | S. cerevisiae deletion strains, locus YKL068W, stronger effect = lower value 0.98 | S. cerevisiae deletion strains, locus YKL085W, strain MDH1 (second series), stronger effect = lower value 0.99 | S. cerevisiae deletion strains, locus YKL085W, strain MDH1, stronger effect = lower value 0.99 | S. cerevisiae deletion strains, locus YKL160W, strain elf1, stronger effect = lower value 0.998 | S. cerevisiae deletion strains, locus YKL190W, strain CNB1, stronger effect = lower value 1 | S. cerevisiae deletion strains, locus YKR001C, strain vps1, stronger effect = lower value 0.98 | S. cerevisiae deletion strains, locus YKR026C, strain gcn3, stronger effect = lower value 1.02 | S. cerevisiae deletion strains, locus YKR091W, strain srl3, stronger effect = lower value 1.01 | S. cerevisiae deletion strains, locus YLL001W, strain dnm1, stronger effect = lower value 0.994 | S. cerevisiae deletion strains, locus YLL026W, stronger effect = lower value 1.02 | S. cerevisiae deletion strains, locus YLL041C, strain sdh2, stronger effect = lower value 1.02 | S. cerevisiae deletion strains, locus YLR027C, strain aat2, stronger effect = lower value 1.04 | S. cerevisiae deletion strains, locus YLR039C, strain RIC1, stronger effect = lower value 0.981 | S. cerevisiae deletion strains, locus YLR058C, strain SHM2, stronger effect = lower value 1 | S. cerevisiae deletion strains, locus YLR102C, strain apc9, stronger effect = lower value 0.99 | S. cerevisiae deletion strains, locus YLR113W, strain HOG1, stronger effect = lower value 0.971 | S. cerevisiae deletion strains, locus YLR221C, strain rsa3, stronger effect = lower value 1.06 | S. cerevisiae deletion strains, locus YLR258W, strain gsy2, stronger effect = lower value 0.99 | S. cerevisiae deletion strains, locus YLR262C, strain YPT6 (second series), stronger effect = lower value 1.01 | S. cerevisiae deletion strains, locus YLR268W, strain sec22, stronger effect = lower value 1.02 | S. cerevisiae deletion strains, locus YLR320W, strain mms22, stronger effect = lower value 1.06 | S. cerevisiae deletion strains, locus YLR342W, strain FKS1, stronger effect = lower value 1.02 | S. cerevisiae deletion strains, locus YLR357W, strain rsc2, stronger effect = lower value 1.04 | S. cerevisiae deletion strains, locus YLR370C, strain arc18, stronger effect = lower value 1 | S. cerevisiae deletion strains, locus YLR371W, strain rom2, stronger effect = lower value 0.96 | S. cerevisiae deletion strains, locus YLR384C, strain iki3, stronger effect = lower value 0.999 | S. cerevisiae deletion strains, locus YLR418C, strain cdc73, stronger effect = lower value 0.946 | S. cerevisiae deletion strains, locus YML016C, strain PPZ1, stronger effect = lower value 1.01 | S. cerevisiae deletion strains, locus YML032C, strain rad52, stronger effect = lower value 0.983 | S. cerevisiae deletion strains, locus YML120C, strain ndi1, stronger effect = lower value 0.995 | S. cerevisiae deletion strains, locus YML124C, strain tub3, stronger effect = lower value 0.981 | S. cerevisiae deletion strains, locus YMR058W, strain fet3, stronger effect = lower value 1.04 | S. cerevisiae deletion strains, locus YMR078C, strain ctf18, stronger effect = lower value 0.957 | S. cerevisiae deletion strains, locus YMR125W, strain sto1, stronger effect = lower value 1.02 | S. cerevisiae deletion strains, locus YMR129W, stronger effect = lower value 1.02 | S. cerevisiae deletion strains, locus YMR205C, strain PFK2, stronger effect = lower value 1.03 | S. cerevisiae deletion strains, locus YMR223W, strain ubp8, stronger effect = lower value 0.988 | S. cerevisiae deletion strains, locus YMR231W, strain pep5, stronger effect = lower value 1.02 | S. cerevisiae deletion strains, locus YMR263W, strain SAP30, stronger effect = lower value 0.983 | S. cerevisiae deletion strains, locus YMR307W, strain GAS1, stronger effect = lower value 1.09 | S. cerevisiae deletion strains, locus YNL067W, strain RPL9B, stronger effect = lower value 0.967 | S. cerevisiae deletion strains, locus YNL071W, strain lat1, stronger effect = lower value 1 | S. cerevisiae deletion strains, locus YNL153C, strain GIM3, stronger effect = lower value 0.978 | S. cerevisiae deletion strains, locus YNL183C, strain NPR1, stronger effect = lower value 0.987 | S. cerevisiae deletion strains, locus YNL209W, strain ssb2, stronger effect = lower value 1 | S. cerevisiae deletion strains, locus YNL233W, strain BNI4, stronger effect = lower value 1.02 | S. cerevisiae deletion strains, locus YNL248C, strain rpa49, stronger effect = lower value 1.05 | S. cerevisiae deletion strains, locus YNL250W, strain rad50, stronger effect = lower value 0.944 | S. cerevisiae deletion strains, locus YNL271C, strain bni1, stronger effect = lower value 0.981 | S. cerevisiae deletion strains, locus YNL298W, strain CLA4, stronger effect = lower value 0.981 | S. cerevisiae deletion strains, locus YNL307C, strain MCK1, stronger effect = lower value 0.994 | S. cerevisiae deletion strains, locus YNL322C, strain KRE1 (second series), stronger effect = lower value 1.04 | S. cerevisiae deletion strains, locus YNR049C, strain mso1, stronger effect = lower value 1.01 | S. cerevisiae deletion strains, locus YNR052C, strain pop2, stronger effect = lower value 0.975 | S. cerevisiae deletion strains, locus YOL006C, strain TOP1, stronger effect = lower value 1.12 | S. cerevisiae deletion strains, locus YOL012C, strain htz1 0.701 | S. cerevisiae deletion strains, locus YOL147C, strain pex11, stronger effect = lower value 0.985 | S. cerevisiae deletion strains, locus YOR001W, strain rrp6, stronger effect = lower value 1.06 | S. cerevisiae deletion strains, locus YOR061W, strain CKA2, stronger effect = lower value 1 | S. cerevisiae deletion strains, locus YOR069W, strain VPS5, stronger effect = lower value 1.01 | S. cerevisiae deletion strains, locus YOR070C, strain gyp1, stronger effect = lower value 1.02 | S. cerevisiae deletion strains, locus YOR080W, strain dia2, stronger effect = lower value 1.03 | S. cerevisiae deletion strains, locus YOR083W, strain WHI5, stronger effect = lower value 0.988 | S. cerevisiae deletion strains, locus YOR106W, strain vam3, stronger effect = lower value 0.954 | S. cerevisiae deletion strains, locus YOR136W, strain idh2, stronger effect = lower value 0.999 | S. cerevisiae deletion strains, locus YOR144C, strain elg1, stronger effect = lower value 0.99 | S. cerevisiae deletion strains, locus YOR184W, strain ser1, stronger effect = lower value 1.03 | S. cerevisiae deletion strains, locus YOR231W, strain MKK1, stronger effect = lower value 0.983 | S. cerevisiae deletion strains, locus YOR265W, strain rbl2, stronger effect = lower value 1 | S. cerevisiae deletion strains, locus YOR270C, strain vph1, stronger effect = lower value 1.05 | S. cerevisiae deletion strains, locus YOR290C, strain snf2, stronger effect = lower value 0.953 | S. cerevisiae deletion strains, locus YOR316C, strain cot1, stronger effect = lower value 0.985 | S. cerevisiae deletion strains, locus YPL051W, strain arl3, stronger effect = lower value 1.04 | S. cerevisiae deletion strains, locus YPL078C, strain atp4, stronger effect = lower value 0.976 | S. cerevisiae deletion strains, locus YPL106C, strain sse1, stronger effect = lower value 1.04 | S. cerevisiae deletion strains, locus YPL240C, strain hsp82, stronger effect = lower value 1.01 | S. cerevisiae deletion strains, locus YPL256C, strain CLN2, stronger effect = lower value 1.01 | S. cerevisiae deletion strains, locus YPR119W, strain clb2, stronger effect = lower value 0.977 | S. cerevisiae deletion strains, locus YPR141C, strain kar3, stronger effect = lower value 0.977 | S. cerevisiae deletion strains, locus YPR163C, strain tif3, stronger effect = lower value 0.989 | S. cerevisiae deletion strains, locus YPR167C, strain met16, stronger effect = lower value 0.971 | S. cerevisiae deletion strains, strain wtn01, stronger effect = lower value 1 | S. cerevisiae strains, strain wild type, stronger effect = lower value 1.03
